Results on 22 molecules are retold here after PubChem BioAssay (NCATS).

In assay [1] the target is Rap guanine nucleotide exchange factor 3 (Homo sapiens) (UniProt O95398). The experiment in a line: Confirmatory qHTS for antagonist of cAMP-regulated guanine nucleotide exchange factor 3 (EPAC1) (AID 1645880). Note: nearly all actives have a fitted effect of over 55% in size. Note: potency is the fitted concentration of half-maximal effect. The gist of the method: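 Released BODIPY-GDP fluoresces less than Rap1-bound BODIPY-GDP; the signal is followed at 480/540 nm at 5-min intervals over 30 min, after 5 min at room temperature. Reactions contain 100 nM EPAC1, 250 nM RAP1B-BODIPY-GDP and 50 uM GDP; results are normalized to ATA and DMSO.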
Background: qHTS replaces the single test concentration by a dilution series.

Assay [2] shares this target. The experiment in a line: Confirmatory qHTS for agonist of cAMP-regulated guanine nucleotide exchange factor 3 (EPAC1) (AID 1645881).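 For activation: EPAC1 catalysed release of BODIPY-GDP from Rap1B seen as fluorescence loss; 100% = effect of cAMP agonist control.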 Note: nearly all actives have a fitted effect of over 75% in size. Note: potency is the fitted concentration of half-maximal effect.
For assay [3], the target named is Rap guanine nucleotide exchange factor 4 (Homo sapiens) (UniProt Q8WZA2). The experiment in a line: Confirmatory qHTS for agonist of cAMP-regulated guanine nucleotide exchange factor 4 (EPAC2) (AID 1645884). For activation: % is set by controls: 0 for no effect and ±100 for the full control effect.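 Note: nucleotide exchange releases bodipy-GDP from Rap1 and this lowers its fluorescence; nearly all actives have a fitted effect of over 65% in size.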 Note: potency is the fitted concentration of half-maximal effect.
For assay [4] the target is unchanged. The experiment in a line: Confirmatory qHTS for antagonist of cAMP-regulated guanine nucleotide exchange factor 4 (EPAC2) (AID 1645885). For activity change, negative = inhibition: % is set by controls: 0 for no effect and ±100 for the full control effect. Note: nearly all actives have a fitted effect of over 25% in size. Note: potency is the fitted concentration of half-maximal effect.
The target of assay [5] is Rap guanine nucleotide exchange factor 3 (Homo sapiens) (UniProt O95398). Nature of the assay: Counterscreen qHTS for antagonist of cAMP-regulated guanine nucleotide exchange factor 3 (EPAC1) (AID 1645888). Note: % of control where 0% means no effect. The gist of the method:
(§1)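 Rap1B–BODIPY-GDP (250 nM) with 50 uM GDP; compounds pin-transferred to 9.74 nM–152 uM final (activator) or from 7.32 nM upwards (inhibitor). Fluorescence Ex/Em 480/540 nm read at 5 and 30 min, then after adding cAMP or buffer, at room temperature.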
In general terms: Counterscreens check selectivity or assay interference.

The target is the same in assay [6]. The experiment in a line: Counterscreen qHTS for agonist of cAMP-regulated guanine nucleotide exchange factor 3 (EPAC1) (AID 1645889). For activation: % of control where 0% means no effect. Note: nearly all actives have a fitted effect of over 40% in size. Note: potency is the fitted concentration of half-maximal effect. The essentials:
as §1

Assay [7] addresses Cytochrome P450 1A2 (Homo sapiens) (UniProt P05177). Nature of the assay: p450-cyp1a2 (AID 410; calls by dose curve; note: potency is the fitted concentration of half-maximal effect). The essentials:
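O-Demethylation of luciferin 6' methyl ether by human CYP1A2 is monitored as luciferase luminescence. Substrate sits at Km (100uM); enzyme is 20nM. Values are scaled to 57 uM furafylline as maximal inhibition.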

In assay [8] the target is Glucocorticoid receptor (Homo sapiens) (UniProt P04150). Nature of the assay: GR-GFP Redistribution (AID 450;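 active = compounds whose dose series gives a full or clear partial fitted curve of increased nuclear translocation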; note: potency is the fitted concentration of half-maximal effect). The note with it: U2OS GR-GFP nuclear translocation, laser cytometry, 2 h.
Assay [9] has the same target. The experiment in a line: GR-EFC Redistribution (AID 451; calls by dose curve; note: potency is the fitted concentration of half-maximal effect). The note with it: CHO-K1 GR-EFC translocation, beta-gal luminescence, 2 h. The essentials:
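CHO-K1 cells expressing nuclear EA and GR-ED fragments of b-gal; compounds titrated up to 46 uM final, 2 h at 37 C. GR nuclear translocation read as complemented b-gal luminescence after 1 h RT detection.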

Assay [10] concerns the target DNA dC->dU-editing enzyme APOBEC-3G (Homo sapiens) (UniProt Q9HC16). Nature of the assay: qHTS for inhibitors of Vif-A3G interactions: Validation (AID 588379). Note: 0% is about no effect. The essentials:
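Yellow fluorescence (Ex 488, Em 500-530) of Vif-coexpressing HeLa A3G-eYFP cells, scanned by Acumen cytometer, reports blocked A3G degradation. Cells plated at 700/well overnight at 37 deg C before compound addition, then a further overnight compound incubation at 37 deg C.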

Unmarked numbers belong to inactive results. Records with an inconclusive call do not appear. Activity calls are given as the source filed them. Unless noted, calls come from the whole dose curve; as a rule, active = well fitted curve in the direction sought with a large enough effect; inconclusive = small, poorly fitted or top-dose-only effect, or another doubt; inactive = no such curve, though single readings can be large; an effect the other way counts as inactive or inconclusive.

Chain of Rap guanine nucleotide exchange factor 4 (Homo sapiens) (Q8WZA2 whole entry, looked up): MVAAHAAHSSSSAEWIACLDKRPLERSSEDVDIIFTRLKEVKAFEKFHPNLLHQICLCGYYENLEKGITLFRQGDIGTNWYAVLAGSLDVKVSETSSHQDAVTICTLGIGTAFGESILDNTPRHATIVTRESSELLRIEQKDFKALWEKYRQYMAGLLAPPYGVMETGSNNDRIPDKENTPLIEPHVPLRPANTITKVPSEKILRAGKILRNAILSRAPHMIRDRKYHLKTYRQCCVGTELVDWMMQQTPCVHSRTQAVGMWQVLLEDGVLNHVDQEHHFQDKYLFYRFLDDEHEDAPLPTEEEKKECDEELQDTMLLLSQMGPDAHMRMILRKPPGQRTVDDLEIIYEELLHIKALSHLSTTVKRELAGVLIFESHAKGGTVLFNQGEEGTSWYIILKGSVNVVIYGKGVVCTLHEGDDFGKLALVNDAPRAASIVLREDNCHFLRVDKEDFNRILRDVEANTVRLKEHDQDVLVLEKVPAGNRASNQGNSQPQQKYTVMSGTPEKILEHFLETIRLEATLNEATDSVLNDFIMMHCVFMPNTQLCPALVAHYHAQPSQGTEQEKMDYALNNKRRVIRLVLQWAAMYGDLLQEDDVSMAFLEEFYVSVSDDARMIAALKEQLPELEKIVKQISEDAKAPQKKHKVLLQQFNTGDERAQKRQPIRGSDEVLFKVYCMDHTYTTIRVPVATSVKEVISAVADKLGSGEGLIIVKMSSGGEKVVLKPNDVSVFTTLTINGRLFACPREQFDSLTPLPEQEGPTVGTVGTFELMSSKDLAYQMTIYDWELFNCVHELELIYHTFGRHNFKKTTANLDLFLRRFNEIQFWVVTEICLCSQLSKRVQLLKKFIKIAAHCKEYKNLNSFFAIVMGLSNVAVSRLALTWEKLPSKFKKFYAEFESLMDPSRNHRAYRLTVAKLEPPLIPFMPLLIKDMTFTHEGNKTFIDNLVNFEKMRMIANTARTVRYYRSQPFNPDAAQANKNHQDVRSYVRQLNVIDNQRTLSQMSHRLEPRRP
Chain of Rap guanine nucleotide exchange factor 3 (Homo sapiens) (O95398 whole entry, looked up): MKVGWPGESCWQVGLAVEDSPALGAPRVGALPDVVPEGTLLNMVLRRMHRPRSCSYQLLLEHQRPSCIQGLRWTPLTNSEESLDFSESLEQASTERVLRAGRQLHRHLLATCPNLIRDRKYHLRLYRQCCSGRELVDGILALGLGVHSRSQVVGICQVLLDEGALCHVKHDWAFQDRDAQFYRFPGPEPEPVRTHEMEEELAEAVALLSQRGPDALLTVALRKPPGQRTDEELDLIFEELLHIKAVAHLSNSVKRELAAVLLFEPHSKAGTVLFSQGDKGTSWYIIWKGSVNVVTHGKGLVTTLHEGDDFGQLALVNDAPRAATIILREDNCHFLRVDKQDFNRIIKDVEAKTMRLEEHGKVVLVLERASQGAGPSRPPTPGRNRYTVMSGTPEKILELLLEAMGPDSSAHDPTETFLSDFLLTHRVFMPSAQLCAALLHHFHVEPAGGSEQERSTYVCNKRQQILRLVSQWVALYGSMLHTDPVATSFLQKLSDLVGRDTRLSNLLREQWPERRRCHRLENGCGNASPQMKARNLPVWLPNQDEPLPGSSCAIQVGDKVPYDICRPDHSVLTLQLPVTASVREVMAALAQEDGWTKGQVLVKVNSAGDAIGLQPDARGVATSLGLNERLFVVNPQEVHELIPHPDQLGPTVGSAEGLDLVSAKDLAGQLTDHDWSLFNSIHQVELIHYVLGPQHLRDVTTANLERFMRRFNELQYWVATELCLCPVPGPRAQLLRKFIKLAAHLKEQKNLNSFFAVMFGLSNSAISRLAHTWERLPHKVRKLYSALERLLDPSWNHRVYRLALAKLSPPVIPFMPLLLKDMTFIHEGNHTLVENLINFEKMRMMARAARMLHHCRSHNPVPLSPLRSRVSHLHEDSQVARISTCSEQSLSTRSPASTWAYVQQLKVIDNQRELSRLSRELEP
Chain of Glucocorticoid receptor (Homo sapiens) (P04150 whole entry, looked up): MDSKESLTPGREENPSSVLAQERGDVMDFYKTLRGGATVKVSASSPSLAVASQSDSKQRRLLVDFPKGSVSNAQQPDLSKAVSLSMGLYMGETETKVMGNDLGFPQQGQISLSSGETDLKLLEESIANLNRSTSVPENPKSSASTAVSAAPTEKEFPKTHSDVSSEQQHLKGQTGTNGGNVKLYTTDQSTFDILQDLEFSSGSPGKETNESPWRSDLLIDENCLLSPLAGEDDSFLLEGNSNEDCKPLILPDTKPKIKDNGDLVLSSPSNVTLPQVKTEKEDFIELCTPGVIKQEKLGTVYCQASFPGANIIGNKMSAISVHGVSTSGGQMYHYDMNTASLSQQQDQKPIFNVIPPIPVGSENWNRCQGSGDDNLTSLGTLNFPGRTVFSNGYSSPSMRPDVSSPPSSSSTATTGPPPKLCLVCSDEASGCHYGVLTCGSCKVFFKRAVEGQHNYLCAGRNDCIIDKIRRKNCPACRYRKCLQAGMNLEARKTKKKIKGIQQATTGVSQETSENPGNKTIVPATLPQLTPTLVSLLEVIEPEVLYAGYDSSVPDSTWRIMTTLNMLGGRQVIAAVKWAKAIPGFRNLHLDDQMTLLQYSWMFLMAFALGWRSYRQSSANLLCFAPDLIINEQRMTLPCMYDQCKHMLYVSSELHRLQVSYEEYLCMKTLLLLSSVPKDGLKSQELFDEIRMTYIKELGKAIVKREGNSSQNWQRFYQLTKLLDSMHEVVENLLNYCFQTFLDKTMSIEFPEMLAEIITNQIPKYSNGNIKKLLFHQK
Chain of Cytochrome P450 1A2 (Homo sapiens) (P05177 whole entry, looked up): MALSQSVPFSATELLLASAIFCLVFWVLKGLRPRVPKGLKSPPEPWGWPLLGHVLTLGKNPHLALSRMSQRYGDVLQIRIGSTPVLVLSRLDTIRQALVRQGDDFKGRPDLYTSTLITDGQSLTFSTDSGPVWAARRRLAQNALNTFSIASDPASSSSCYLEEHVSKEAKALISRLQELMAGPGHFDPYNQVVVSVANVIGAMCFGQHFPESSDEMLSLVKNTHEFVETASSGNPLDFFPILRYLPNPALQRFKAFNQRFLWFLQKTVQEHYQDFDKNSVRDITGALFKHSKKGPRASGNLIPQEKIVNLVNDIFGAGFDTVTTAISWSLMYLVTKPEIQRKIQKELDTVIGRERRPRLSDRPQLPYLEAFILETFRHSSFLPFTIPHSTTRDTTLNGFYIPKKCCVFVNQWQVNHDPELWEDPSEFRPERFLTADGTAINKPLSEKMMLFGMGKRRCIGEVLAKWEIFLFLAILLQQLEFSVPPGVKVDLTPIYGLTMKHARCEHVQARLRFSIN
Chain of DNA dC->dU-editing enzyme APOBEC-3G (Homo sapiens) (Q9HC16 whole entry, looked up): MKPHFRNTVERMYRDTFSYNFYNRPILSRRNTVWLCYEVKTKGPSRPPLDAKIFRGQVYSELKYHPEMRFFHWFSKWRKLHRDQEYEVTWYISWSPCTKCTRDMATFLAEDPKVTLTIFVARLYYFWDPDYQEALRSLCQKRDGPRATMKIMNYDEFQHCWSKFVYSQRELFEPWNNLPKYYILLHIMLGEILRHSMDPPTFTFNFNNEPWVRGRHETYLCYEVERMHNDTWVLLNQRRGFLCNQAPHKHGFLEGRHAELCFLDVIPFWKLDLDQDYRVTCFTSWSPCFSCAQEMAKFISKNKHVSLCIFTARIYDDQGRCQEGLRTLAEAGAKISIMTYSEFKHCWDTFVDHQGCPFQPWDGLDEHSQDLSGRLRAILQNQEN

In the case of `CCCCn1c(N)c(N(CC(C)C)C(=O)C2CCN(C(=O)c3ccc(Cl)cc3)CC2)c(=O)[nH]c1=O`, the Potency result in [1], in assay [2], in [3], in [4], in assay [5] and in assay [6] was “inactive” each time.
As to `CCOC(=O)C1=C(C)OC(N)=C(C#N)C1c1ccc(OC)c(CSc2ccccn2)c1` (stereo not drawn), the Potency result in assay [1], in assay [2] and in assay [4] was “inactive” throughout. Further, the activation is 7.18% [at 17.1 µM, percent relative to cAMP agonist control] in assay [3] and 28.3% [at 30.8 µM] in assay [6]. Besides, the activity change, negative = inhibition in [5] was -6.88% [at 30.8 µM].
As for `Cc1cc(-c2csc(N)n2)c(C)n1CCC(C)C`, the Potency entry in assay [1], in assay [2], in assay [3], in [4], in assay [5] and in [6] was “inactive” each time.
As to `O=C(O)c1cc(S(=O)(=O)Nc2cc(Cl)ccc2Oc2ccccc2)ccc1O`, the Potency in assay [1] is 26.9 µM (active). In addition, the Potency result in assay [2], in assay [3], in [4], in [5] and in assay [6] was “inactive” in each case.
As to `Cc1nc(SC(C)C(=O)NCC2CCCO2)c2cc(-c3ccccc3)sc2n1` (stereo not drawn), the Potency result in assay [1], in [2], in [3], in assay [4], in [5] and in assay [6] was “inactive” each time.
In the case of `CC1CCC2=NN(C(=O)c3ccco3)C(O)(C(F)(F)F)C2C1` (stereo not drawn), the Potency entry in assay [1], in [2] and in [4] was “inactive” throughout. Besides, the activation in [3] was 4.2% [at 17.1 µM, percent relative to cAMP agonist control]; in [6], -2.19% [at 30.8 µM]. The activity change, negative = inhibition in assay [5] was -9.1% [at 30.8 µM].
On to `O=C(CCNC(=O)c1ccc(Br)cc1)Nc1ccccc1N1CCOCC1`, for which the Potency entry in [1], in assay [2], in assay [3], in assay [4], in assay [5] and in assay [6] was “inactive” throughout.
As to `CN1CCN(C(c2ccccc2Cl)c2sc3nc(-c4ccco4)nn3c2O)CC1` (stereo not drawn), the Potency entry in assay [1], in assay [2], in assay [3], in assay [5] and in assay [6] was “inactive” throughout. Moreover, in [4], the outcome was “inactive [at 12.7 µM]”.
As to `CCC(C)NC(=O)CS(=O)Cc1nc(-c2ccccc2C)oc1C` (stereo not drawn), the Potency entry in assay [1], in [2], in assay [3], in assay [4], in [5] and in assay [6] was “inactive” each time.
As for `CN(Cc1ccccc1F)c1nc(-c2cccs2)nc2ccccc12`, the Potency entry in [1], in assay [2] and in assay [4] was “inactive” each time. The activation was 0% [at 17.1 µM, percent relative to cAMP agonist control] in [3] and 4.35% [at 30.8 µM] in [6]. Further, the activity change, negative = inhibition in [5] is -18.6% [at 30.8 µM].
Consider `CCc1nc2c(OCc3ccc(C(=O)OC)cc3)cccn2c1N(C)C(=O)CC(C)C`, for which the Potency result in [1], in assay [2], in [3], in [4], in [5] and in [6] was “inactive” in each case.
With `CN(CCc1ccccn1)C(=O)Nc1ccc(F)cc1`, the Potency entry in assay [1], in assay [2], in assay [3], in assay [4], in [5] and in assay [6] was “inactive” throughout.
On to `O=c1[nH]c(/C=C/c2cccc([N+](=O)[O-])c2)c([N+](=O)[O-])c(=O)[nH]1`, for which the Potency in assay [1] is 16.9 µM (active). Besides, the Potency entry in assay [2], in [3], in assay [4], in [5] and in assay [6] was “inactive” throughout.
For `Nc1ccc(-c2c3ccc(=O)cc-3oc3cc(O)ccc23)c(C(=O)O)c1`, the Potency entry in assay [1] and in assay [4] was “inactive” each time. For the same molecule, the Potency in assay [2] is 100 µM (active); in [3], 100 µM (active); in assay [6] it was 31.6 µM (active).
For the molecule `Cn1c(=O)c2c(nc(N3CCOCC3)n2CCSc2ncccn2)n(C)c1=O`, in [2], the Potency entry was “inactive”. Moreover, the activation in assay [3] is 5.38% [at 17.1 µM, percent relative to cAMP agonist control]. The Potency in assay [4] is 0.338 µM (active). Also, the activity change, negative = inhibition in [5] is -3.24% [at 30.8 µM].
On to `Cc1cc(C)cc(-c2nnc(SCc3ccc(C(=O)O)cc3)o2)c1`, for which the Potency result in assay [2] and in assay [4] was “inactive” throughout. The activation in assay [3] was 0% [at 17.1 µM, percent relative to cAMP agonist control]. Besides, the activity change, negative = inhibition in assay [5] is -19.9% [at 30.8 µM].
For `CCN(CC)c1ccc2cc(-c3nnc(Nc4ccc(C)cc4)s3)c(=O)oc2c1`, the Potency in [2] is 112 µM (active); in [3] it was 35.5 µM (active); in assay [4] it was 5.36 µM (active).
In the case of `COc1c(-c2ccccc2)oc2c(ccc3occc32)c1=O`, the results for the Potency in assay [7], in assay [8] and in assay [9] were 0.0251 µM (active), > 46 µM and > 46 µM, respectively. Besides, the result in assay [10] was inactive. The Potency entry in assay [1], in [2], in assay [3] and in [6] was “inactive” each time.
As to `CC(=O)N1c2ccc(S(=O)(=O)NCCc3ccccc3)cc2CC1C` (stereo not drawn), the Potency result in assay [1], in [2], in assay [3], in assay [4], in assay [5] and in [6] was “inactive” throughout.
`COc1ccc(OCC(=O)Nc2ccccc2N2CCCCC2)cc1`: the Potency entry in [1], in assay [2] and in [4] was “inactive” in each case. Moreover, the activation in assay [3] was -5.15% [at 17.1 µM, percent relative to cAMP agonist control]; in [6] it was 2.16% [at 30.8 µM]. In addition, the activity change, negative = inhibition in assay [5] was -4.31% [at 30.8 µM].
In the case of `O=c1oc2cc(O)ccc2cc1-c1nc2ccccc2o1`, the Potency result in assay [1] was “inactive”. Moreover, the Potency in [2] is 100 µM (active); in [3], 112 µM (active); in assay [4] it was 84.9 µM (active); in [6], 70.8 µM (active).
As to `Cc1cc(C)c(S(=O)(=O)N2CCCCC2CCNC(=O)C(=O)NCC2CCCO2)c(C)c1` (stereo not drawn), the Potency result in assay [2] and in assay [4] was “inactive” in each case. In assay [3], the activation was 2.27% [at 17.1 µM, percent relative to cAMP agonist control]. Also, in assay [5], the activity change, negative = inhibition was 6.58% [at 30.8 µM].
